Source: PubChem (The Scripps Research Institute Molecular Screening Center)
Rows were chosen to be rich in hits. Some 4.1% of all compounds tested hit in one or more screens of this group.
hcDAF-12 act – H. contortus DAF-12 nuclear receptor activators, primary screen, cell-based, luminescence, HEK293, lit1-tk-luc reporter; HEK293 hcDAF-12 lit1-tk-luc reporter; 0% DMSO, 100% Δ7-dafachronic acid; activation, % at 6.8 µM; actives 1.4% (n = 370,000); AID 652067, 2013;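 active = activation above the mean of all tested compounds plus 3 SD, cut at about 5.5% in these data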;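 also: 100% = response to 3 µM Δ7-dafachronic acid high control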
DAX1 inh-1 – DAX1 (NR0B1) inhibitors, primary screen, cell-based, HEK293, Gal4-DAX1, luciferase luminescence; Nuclear receptor subfamily 0 group B member 1 (Homo sapiens), P51843; HEK293 Gal4-DAX1 luciferase reporter; AID 504766, 2011; inhibition, % at 6.75 µM; actives 0.99% (n = 340,000);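 active = inhibition above the mean over all tested compounds plus 3 SD, cut at about 4.2% in these data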;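 also: 0% = DAX1-transfected cells with DMSO and 100% = empty-vector control cells with DMSO; inhibition shows as a rise in luminescence from relieved DAX1 repression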
Target sequence (P51843 207-470 limits assumed): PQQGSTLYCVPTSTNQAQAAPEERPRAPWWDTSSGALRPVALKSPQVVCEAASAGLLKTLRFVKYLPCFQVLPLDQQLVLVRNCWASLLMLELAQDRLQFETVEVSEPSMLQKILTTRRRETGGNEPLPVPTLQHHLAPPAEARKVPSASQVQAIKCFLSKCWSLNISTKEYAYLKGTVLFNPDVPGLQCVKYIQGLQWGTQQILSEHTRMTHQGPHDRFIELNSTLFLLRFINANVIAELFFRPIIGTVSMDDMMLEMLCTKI
DAX1 inh-2 – DAX1 (NR0B1) inhibitors on StAR promoter, primary screen, cell-based, luminescence, SF-1 (NR5A1), full-length DAX-1; actives 1.1% (n = 370,000); inhibition, % at 6.8 µM; AID 652010, 2013; HEK293T StAR-luciferase reporter, SF-1/DAX-1 repression relief;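 active = inhibition above the mean over all tested compounds plus 3 SD, cut at about 3.6% in these data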;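 also: 0% = DAX-1 cells with DMSO and 100% = cells lacking DAX-1 with DMSO; higher inhibition means more luminescence from relief of DAX-1 repression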
hgDAF-12 ag – H. glycines DAF-12 receptor agonists, primary screen, cell-based, luminescence, HEK293, GAL4 fusion, UAS-luciferase | HEK293 GAL4-hgDAF12 UAS-luciferase reporter, agonist luminescence; normalized to butyrate control | activation, % at 6.8 µM | actives 1.8% (n = 370,000);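 active = activation above a cutoff set at the mean of all screened compounds plus 3 SD, cut at about 10% in these data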;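 also: 0% = DMSO wells and 100% = sodium butyrate wells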
ssDAF-12 act – S. stercoralis DAF-12 nuclear receptor activators, primary screen, cell-based, luminescence, HEK293, GRIP1 co-expression, lit1-tk-luc; Nuclear hormone receptor DAF-12 (Strongyloides stercoralis); HEK293 ssDAF-12/GRIP1 lit1-tk-luc reporter; % of 3 µM dafachronic acid response; actives 1% (n = 370,000); activation, % at 6.8 µM;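 active = activation above the mean over all tested compounds plus 3 SD, cut at about 0.9% in these data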;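 also: 0% = DMSO-only wells and 100% = 3 µM delta7-dafachronic acid wells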
The depositor's hits bear a star.

Clc1cccc(-c2nc(-c3ccc(-c4nn[nH]n4)cc3)no2)c1 was read as hcDAF-12 act 0, DAX1 inh-1 1, DAX1 inh-2 1, hgDAF-12 ag 0 and ssDAF-12 act -1.
For NC(=O)NCCC1=CCCCC1 the results were hcDAF-12 act -2, DAX1 inh-1 -1, DAX1 inh-2 1, hgDAF-12 ag -1 and ssDAF-12 act -1.
Screening COC(=O)N(C)c1nc2ccccc2s1 returned hcDAF-12 act -1, DAX1 inh-1 2, DAX1 inh-2 0, hgDAF-12 ag 5 and ssDAF-12 act -1.
O=C(NCC1CCCO1)c1nn2c(C(F)(F)F)cc(-c3cccs3)nc2c1Cl (stereo unspecified) was read as hcDAF-12 act 0, DAX1 inh-1 -1, DAX1 inh-2 0, hgDAF-12 ag -2 and ssDAF-12 act 0.9*.
`NNC(=O)c1ccc(Oc2cc(Cl)cc(Cl)c2)o1` gave hcDAF-12 act -1, DAX1 inh-1 4.3*, DAX1 inh-2 0, hgDAF-12 ag -1 and ssDAF-12 act 0.
`COc1ccc(NC(=O)COC(=O)CC2CCCC2)cc1` gave hcDAF-12 act -1, DAX1 inh-1 0, DAX1 inh-2 -1, hgDAF-12 ag 3 and ssDAF-12 act 1.2*.
For COc1ccc(C2c3ccc4ccccc4c3Oc3ncn(CCCO)c(=N)c32)cc1OC (stereo unspecified) the results were hcDAF-12 act -3, DAX1 inh-1 4.8*, DAX1 inh-2 0, hgDAF-12 ag -2 and ssDAF-12 act -1.
Screening CN(C)S(=O)(=O)c1ccc(/C(O)=C2/C(=O)C(=O)N(CCCN3CCOCC3)C2c2ccncc2)cc1 (stereo unspecified) returned hcDAF-12 act 1, DAX1 inh-1 5.1*, DAX1 inh-2 1, hgDAF-12 ag 1 and ssDAF-12 act -2.
Screening CCc1ccc2nc3n[nH]c(N)c3cc2c1 returned hcDAF-12 act 4, DAX1 inh-1 1, DAX1 inh-2 3, hgDAF-12 ag 11* and ssDAF-12 act -1.
Screening c1ccc(NN=C2c3ccccc3-c3ccccc32)cc1 returned hcDAF-12 act 5.7*, DAX1 inh-1 0, DAX1 inh-2 0, hgDAF-12 ag 2 and ssDAF-12 act 1.
CCCC[C@H]1C2CC(OC(=O)Nc3cccc(F)c3)C(C2)[C@H]2CCCCN21 (stereo partly specified) was read as hcDAF-12 act -2, DAX1 inh-2 1, hgDAF-12 ag 1 and ssDAF-12 act -1.
Screening CC(C)S(=O)(=O)N[C@@H]1c2cc3c(cc2[C@H](c2ccccc2)[C@H]1C)OCO3 returned hcDAF-12 act 2, DAX1 inh-2 -2, hgDAF-12 ag 3 and ssDAF-12 act -1.
For O=[N+]([O-])c1ccc(-c2nc(Nc3ccc(O)cc3)c3ccccc3n2)cc1 the results were hcDAF-12 act 3, DAX1 inh-1 -1, DAX1 inh-2 -1, hgDAF-12 ag 5 and ssDAF-12 act -1.
`CC1(C)Oc2ccc3ccc(=O)oc3c2/C(=C/NNC(N)=S)C1=O` gave hcDAF-12 act -1, DAX1 inh-1 -1, DAX1 inh-2 0, hgDAF-12 ag -1 and ssDAF-12 act -1.
C[C@@H]1CN([C@H](C)CO)C(=O)CCCn2nncc2CO[C@H]1CN(C)Cc1cccc(O)c1 was read as hcDAF-12 act 0, DAX1 inh-1 2, DAX1 inh-2 1, hgDAF-12 ag 1 and ssDAF-12 act -2.
Cc1cc(Br)cn2c(Cc3ccccc3C(F)(F)F)c(-c3ccc(F)cc3)nc12 was read as hcDAF-12 act 0, DAX1 inh-2 -1, hgDAF-12 ag -1 and ssDAF-12 act 0.
`S=c1[nH]cnc2sc(Nc3ccccc3)nc12` gave hcDAF-12 act 5.8*, DAX1 inh-1 1, DAX1 inh-2 0, hgDAF-12 ag 5 and ssDAF-12 act 0.
COc1ccc(C(C(=O)N(C)C2CCCC2)N(Cc2ccc(F)cc2)C(=O)c2cc(C)[nH]n2)cc1OC (stereo unspecified) was read as hcDAF-12 act -1, DAX1 inh-2 0, hgDAF-12 ag 2 and ssDAF-12 act -2.
CC(c1c[nH]c2ccccc12)c1c[nH]c2ccc(Br)cc12 (stereo unspecified) was read as hcDAF-12 act 5.6*, DAX1 inh-2 -1, hgDAF-12 ag 4 and ssDAF-12 act 0.
CCN1CCN(Cc2ccc(NC(=O)Nc3ccc(OC)cc3)cc2)CC1 was read as hcDAF-12 act 0, DAX1 inh-1 4.3*, DAX1 inh-2 0, hgDAF-12 ag 9 and ssDAF-12 act -1.
CC(=O)c1sc(Nc2nc3cc4c(cc3s2)OCO4)nc1C was read as hcDAF-12 act -1, DAX1 inh-1 1, DAX1 inh-2 2, hgDAF-12 ag 2 and ssDAF-12 act -2.
`Cc1ccc(NCc2ccccc2O)cc1` gave hcDAF-12 act 0, DAX1 inh-1 1, DAX1 inh-2 0, hgDAF-12 ag 4 and ssDAF-12 act 0.
For O=C(CN1CCCCCC1)Nc1nc2ccccc2s1 the results were hcDAF-12 act 2, DAX1 inh-1 2, DAX1 inh-2 1, hgDAF-12 ag 1 and ssDAF-12 act -1.
CCN(CC)CCN1C(=O)C(O)=C(C(C)=O)C1c1ccccc1[N+](=O)[O-] (stereo unspecified) was read as hcDAF-12 act 6.3*, DAX1 inh-1 1, DAX1 inh-2 0, hgDAF-12 ag 1 and ssDAF-12 act 1.4*.
Screening C=CCn1c(O)c(N=Nc2ccccc2O)c2ccccc21 returned hcDAF-12 act 3, DAX1 inh-1 -1, DAX1 inh-2 0, hgDAF-12 ag 0 and ssDAF-12 act -1.
NC(=O)COC(=O)C12CC3CC(CC(O)(C3)C1)C2 was read as hcDAF-12 act -2, DAX1 inh-1 0, DAX1 inh-2 0, hgDAF-12 ag -1 and ssDAF-12 act -1.
Screening COc1cc(-c2cc(NC=O)c3ncc(-c4ccccc4)n3c2)cc(OC)c1OC returned hcDAF-12 act -2, DAX1 inh-2 -1, hgDAF-12 ag -2 and ssDAF-12 act -1.
For Nc1nc2c(ccc3ccccc32)s1 the results were hcDAF-12 act 3, DAX1 inh-1 4.9*, DAX1 inh-2 0, hgDAF-12 ag 1 and ssDAF-12 act 0.
